In the library only some 27% were active in any assay of this set; here they are far more common.
CYP2C19 act: activators of human cytochrome P450 2C19 | recombinant CYP2C19, luciferin-H EGE luminescence; active compounds read high; 0 = fully inhibited enzyme, 1 = untreated enzyme | activation factor at 5 µM | 96,000 tested, under 10 active;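 active means activation factor of at least 2 at 5 µM in the primary screen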;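 further: 0 = wells with 2.5 mM tranylcypromine and 1 = vehicle-only wells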
Cav3 T inh: blocks human Cav3.2 T-type calcium channel; O95180; Cav3.2-expressing cells, Fluo-4 calcium fluorescence FDSS; active compounds read low; AID 449739; actives 4% (n = 100,000); B-score at 10 µM;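 active means single-dose well whose peak fluorescence ratio is a statistical outlier from its plate by either plate-standardised score or position-corrected B-score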
CYP2C9 inhib: blocks human cytochrome P450 2C9; P11712; CYP2C9 Supersomes, luciferin-H conversion, luminescence; inhibition, % at 5 µM; actives 20% (n = 96,000);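 active means blocking of liver enzyme CYP2C9 beyond about 50% at 5 µM, limit read from the data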
Target sequence (P11712 whole entry, looked up): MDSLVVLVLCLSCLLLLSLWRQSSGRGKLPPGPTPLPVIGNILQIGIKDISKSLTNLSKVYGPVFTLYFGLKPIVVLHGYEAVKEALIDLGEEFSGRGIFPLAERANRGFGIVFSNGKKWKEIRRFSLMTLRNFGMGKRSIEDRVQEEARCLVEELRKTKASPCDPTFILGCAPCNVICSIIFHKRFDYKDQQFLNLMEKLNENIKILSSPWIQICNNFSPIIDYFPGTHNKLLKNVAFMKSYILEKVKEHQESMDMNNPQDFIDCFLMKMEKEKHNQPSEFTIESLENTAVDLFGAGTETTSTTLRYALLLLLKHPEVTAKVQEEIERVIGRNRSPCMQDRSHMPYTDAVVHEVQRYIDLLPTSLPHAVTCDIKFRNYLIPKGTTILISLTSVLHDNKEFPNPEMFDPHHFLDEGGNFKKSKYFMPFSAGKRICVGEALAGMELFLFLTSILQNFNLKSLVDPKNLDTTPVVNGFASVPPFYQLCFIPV
CYP2C9 act: activators of human CYP2C9; P11712; recombinant CYP2C9, luciferin-H conversion, luminescence; active compounds read high; factor 1 = untreated enzyme, 0 = blocked; activation factor at 5 µM; actives 1.4% (n = 96,000);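 active means activation factor of 2 or more for CYP2C9 at a 5 µM dose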;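 further: 0 = sulfaphenazole-blocked wells and 1 = vehicle-only wells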
CYP2C19 inh: human CYP2C19 inhibition | P33261 | CYP2C19 Supersomes, luciferin-H EGE luminescence, 30 min | inhibition, % at 5 µM | actives 21% (n = 96,000);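 active means CYP2C19 inhibition above a set limit at 5 µM in the primary screen, cut at about 50% in these data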;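 further: plate controls were negative control wells for no effect and 2.5 mM tranylcypromine positive control for full effect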
Numbers without * were called inactive; · = no result given.

SMILES	CYP2C19 act	Cav3 T inh	CYP2C9 inhib	CYP2C9 act	CYP2C19 inh
CCOc1ccc(N2CC(C(=O)Nc3ccc(S(=O)(=O)Nc4ncccn4)cc3)CC2=O)cc1 (stereo not drawn)	1.3	0.75	29	0.7	-34
CCCCC(=O)Nc1ccc(C(=O)Nc2nc(CC(=O)OCC)cs2)cc1	0.8	-0.12	68*	0.3	22
COc1ccccc1CNC(=O)c1csc(Cc2ccc(Cl)cc2)n1	0.4	-8*	56*	0.4	60*
CCOC(=O)C(O)(CCC(O)(C(=O)OCC)C(=O)OCC)C(=O)OCC	0.8	0.88	-4	1	19
CC(C)Cn1c(=O)n(C)c(=O)c2[nH]cnc21	·	0.36	·	·	·
CCCCc1ccc(NS(=O)(=O)c2cccs2)cc1	0.5	-5*	59*	0.4	49
Cc1ccc(OCC(=O)Nc2ccc(F)cc2)cc1C	·	-1.5	·	·	·
COc1ccc(CCNC(=O)C2CCN(Cc3nc(-c4ccccc4F)oc3C)CC2)cc1OC	1.1	0.56	-8	1.1	-9
CC1=C(CO)C(=O)OC([C@@H](C)C2CC[C@H]3C4C[C@H]5O[C@]56[C@@H](O)C=CC(=O)[C@]6(C)C4CC[C@]23C)C1 (stereo partly drawn)	·	0.35	·	·	·
CC(C)NC(=O)C1CCN(C(=O)N(C)C)CC1	1.1	1.3	-4	1	-10
CC(C)(C)c1ccc(C2(C)NC(=O)N(CC(=O)Nc3ccc4c(c3)OCO4)C2=O)cc1 (stereo not drawn)	0.8	-5.6*	40	0.6	17
CCOC(=O)N1CCC(N(CCOC)C(=O)Nc2ccc(CC)cc2)CC1	0.9	0.37	7	0.9	10
O=C(Cn1nnc(-c2ccncc2)n1)N(C1CCCCC1)C1CCCCC1	0.1	-0.11	87*	0.1	87*
O=C(O)C1CC(=O)N(c2ccc(F)c(F)c2)C1 (stereo not drawn)	1	0.44	3	1	1
CCOc1ccccc1C(=O)NC1CC2CCCC(C1)N2C1CC1 (stereo not drawn)	0.8	-0.16	69*	0.3	22
COc1cccc(-n2nnnc2SCC(=O)Nc2cccc(C)n2)c1	0.7	-0.12	-64	1.6	25
CCOc1cc(-c2c(C)c(C)nc(N)c2C#N)ccc1O	·	-0.078	·	·	·
O=c1[nH]n(Cc2ccccc2)c(=O)c2ccccc12	0.3	-0.61	41	0.6	72*
Cc1ccc(-c2nc3ccccc3o2)cc1NC(=O)c1ccc2c(c1)OCO2	0.5	-1.2	70*	0.3	50
CCC(Sc1nnc(C)s1)C(=O)Nc1nccs1 (stereo not drawn)	0.6	-0.0082	25	0.8	35
CCOC(=O)C(NC(=O)c1ccccc1OCC)(Nc1ncccn1)C(F)(F)F (stereo not drawn)	0.7	-0.047	11	0.9	30
Cc1nc2sc(C(c3ccco3)N3CCN(c4ccc(F)cc4)CC3)c(O)n2n1 (stereo not drawn)	·	0.69	·	·	·
CCOc1ccccc1NC(=O)CSc1nnc(-c2ccccn2)n1Cc1ccco1	0.3	-2.7	79*	0.2	72*
Cc1ccc2c(c1)N(CCC(=O)NCCN1CCOCC1)C(=O)CO2	1.1	0.068	0	1	-5
COc1nc(N(C#N)CC(N)=O)nc(N2CCCC2)n1	1	0.43	-2	1	-4
SMILES	CYP2C19 act	Cav3 T inh	CYP2C9 inhib	CYP2C9 act	CYP2C19 inh
CCCN(CCC)S(=O)(=O)c1ccc(C(=O)N2CCC(=O)c3ccccc32)cc1	0.8	-0.97	20	0.8	19
COC(=O)c1ccc(CSc2nnc(CNC(=O)COc3ccc(Cl)cc3)o2)o1	0.6	-0.67	68*	0.3	38
CC(Sc1nnc(Cc2cccs2)n1C1CCCCC1)C(=O)NCc1ccco1 (stereo not drawn)	0.6	-0.8	75*	0.3	43
COc1cccc(-c2nnc3sc(C4CCCCC4)nn23)c1	0.2	-1.7	78*	0.2	84*
O=C1CCc2cc(S(=O)(=O)N3CCN(c4ccccc4F)CC3)ccc2N1	0.7	0.022	34	0.7	30
CC1=CC(C)(C)N(C(=O)c2ccc(F)cc2)c2cc3c(cc21)OCO3	0	·	97*	0	95*
O=c1c2c3nc4ccccc4nc3n(-c3cccc(F)c3)c2ncn1Cc1ccc2c(c1)OCO2	1	·	0	1	-2
COc1ccc(CCCC(=O)O)c(C)c1	·	0.65	·	·	·
C=C(C)Cn1c(=O)c2c(nc3n2CCN3c2cccc(Cl)c2C)n(C)c1=O	0.9	2.7	50*	0.5	6
Cc1cccc(NC2=C(Cl)C(=O)OC2NC(=O)c2ccccc2)c1 (stereo not drawn)	0.6	-0.86	54*	0.5	40
COc1ccc(C)cc1NC(=O)CN(c1ccccc1)S(C)(=O)=O	0.8	1.3	51*	0.5	22
COc1ccc(Br)cc1CNC(=O)Nc1cccs1	0.2	-2.4	67*	0.3	76*
O=C(CCCCCN1C(=O)c2ccccc2C1=O)NCc1ccccn1	1	0.27	0	1	-2
CCC(CC)NC(=O)c1cc(OC)c(OC)cc1[N+](=O)[O-]	1.1	1.1	7	0.9	-8
CCOC(=O)C1=C(C)NC(=O)NC1c1ccc(OCC(=O)N2CCCCC2)cc1 (stereo not drawn)	1	0.47	21	0.8	5
CCN1c2ccccc2NC2C1C(C(C)=O)C(=O)N2c1ccc(Cl)cc1 (stereo not drawn)	0.1	-2.3	79*	0.2	92*
Cc1cc(NCCCn2ccnc2)n2nc(-c3ccc(F)cc3)cc2n1	0	0.03	98*	0	97*
Cc1ccc(C(C)C)c(Oc2nnnn2-c2ccccc2)c1	0.1	-1.8	76*	0.2	91*
COC(C[C@@H](O)[C@@H](C)[C@H](O)COCc1ccccc1)OC	·	0.71	·	·	·
COc1ccc(OC(C)C(=O)N2CCc3ccccc3C2)cc1 (stereo not drawn)	0.5	-1.2	23	0.8	52*
C=CCNC(=O)C1CCN(S(C)(=O)=O)CC1	1.1	0.87	-4	1	-14
CCOC(=O)c1c(C)sc2c1N(C(=O)CN1CCOCC1)c1cc(Cl)ccc1S2	0.8	·	14	0.9	20
COCc1nnc(NC(=O)c2ccc(S(=O)(=O)N(C)C3CCCCC3)cc2)o1	1	-0.37	76*	0.2	-4
COc1ccc(Cn2nnnc2CN2CCOCC2)cc1	·	1.9	·	·	·
O=c1oc2cc(Br)ccc2n1CSC1=NCCS1	0.8	-2.1	3	1	23
Fc1ccc(NC(=S)N2N=CCC2c2ccccc2)cc1 (stereo not drawn)	0.4	0.66	26	0.7	64*
O=C(NCc1ccco1)c1ccc2c(=O)n(Cc3ccco3)c(SCC(=O)N3CCCC3)nc2c1	0.8	-0.27	64*	0.4	23
CCCCCCOC(=O)CCn1[nH]c(=O)c2ccccc2c1=O	0.4	-0.11	54*	0.5	56*
